# Rows were chosen to be rich in hits. Some 5.1% of all compounds tested hit in one or more screens of this group.
# RAM inhibit: inhibitors of the yeast RAM network, primary screen, dse1pr::URA3 reporter, 5-FOA selection. S. cerevisiae dse1pr::URA3 reporter, 5-FOA growth OD615, 2 d; analog-sensitive cbk1-as2 kinase mutant strain. inhibition, % at 50 µM. actives 1.8% (n = 190,000);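 active = inhibition above a set limit, 3 SD over mean compound inhibition, cut at about 8.4% in these data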;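 note: 0% = DMSO-only wells with no growth and 100% = 10 µM 1-NA-PP1 full growth; inhibition rescues growth on 5-FOA so higher OD means more RAM inhibition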
# S1P4 ag: S1P4 receptor agonists, primary screen, cell-based. activation, % at 4.98 µM. S1P4-expressing cell line, agonist reporter assay. Sphingosine 1-phosphate receptor 4 (Homo sapiens), O95977. actives 0.35% (n = 220,000); in the data active = activation above about 11%;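 note: 0% = DMSO vehicle and 100% = reference agonist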
# ROMK mod: ROMK potassium channel modulators, primary screen, cell-based, thallium flux, MLSMR library; actives 2% (n = 130,000); B-score at 10 µM; Tet-inducible ROMK, thallium flux fluorescence; actives lie on both sides; ATP-sensitive inward rectifier potassium channel 1 (Homo sapiens), P48048;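 active = signal ratio slope over the read window, or its plate-corrected B-score, at least 3 SD from the plate mean, either direction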;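 note: B-score of the F/F0 ratio slope over 7 to 12 s after thallium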
# S1P4 antag: S1P4 receptor antagonists, primary screen, cell-based; Sphingosine 1-phosphate receptor 4 (Homo sapiens), O95977; S1P4-expressing cells, antagonist mode, reporter read-out; inhibition, % at 4.98 µM; actives 0.26% (n = 220,000); AID 1510, 2009; in the data active = inhibition above about 29%;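 note: 0% = wells stimulated with agonist and 100% = vehicle wells without agonist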
# S1P3 antagonist: S1P3 receptor antagonists, primary screen, cell-based; CHO S1P3 NFAT-BLA reporter, FRET fluorescence, antagonist mode; actives 0.27% (n = 170,000); AID 485, 2006; inhibition, % at 4.98 µM;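 active = inhibition above the plate cutoff, the mean inhibition of test wells on that plate plus 3 SD, cut at about 28% in these data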;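 note: cells challenged with S1P at its EC80 of 0.8 µM; blue over green emission ratio from cleaved BLA substrate after 4 h stimulation; 0% = S1P-stimulated wells and 100% = unstimulated DMSO-only wells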
# Target sequence (Q99500 whole entry, looked up): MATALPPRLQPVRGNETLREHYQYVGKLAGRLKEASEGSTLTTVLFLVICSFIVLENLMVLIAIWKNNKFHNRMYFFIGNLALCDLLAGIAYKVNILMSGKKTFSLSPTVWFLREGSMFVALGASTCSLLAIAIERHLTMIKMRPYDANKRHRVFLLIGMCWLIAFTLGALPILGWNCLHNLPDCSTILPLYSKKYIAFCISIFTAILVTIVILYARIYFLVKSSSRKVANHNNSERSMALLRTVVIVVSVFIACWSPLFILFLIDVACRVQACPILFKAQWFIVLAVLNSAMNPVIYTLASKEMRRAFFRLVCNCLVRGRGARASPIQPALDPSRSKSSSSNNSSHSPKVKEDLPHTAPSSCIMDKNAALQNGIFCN
# Cl transport mod: KCC2 cotransporter modulators, thallium flux, primary screen, cell-based, HEK293 KCC2, FluoZin-2 fluorescence, MLSMR; Solute carrier family 12 member 5 (Homo sapiens), Q9H2X9; KCC2 cells, thallium flux FluoZin-2 fluorescence; B-score of Tl+ flux slope (higher = more flux/activation; lower = inhibition) at 10 µM; actives 2.2% (n = 190,000); AID 1456, 2008;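 active = thallium flux slope and its plate-corrected score both differing from the plate sample mean at a set confidence after two filtering rounds, in either direction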;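 note: slope of fluorescence scaled to starting intensity during 10 to 20 s after thallium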
# S1P4 agonist cf: S1P4 receptor agonists, retest, confirmation, cell-based, high throughput | AID 1523, 2009 | actives 7% (n = 740) | shares compounds with S1P4 ag | S1P4 agonist cell-based reporter assay | activation, % at 4.98 µM; in the data active = activation above about 12%;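 note: 0% = vehicle and 100% = full reference agonist response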
# S1P1 ag: S1P1 receptor agonists, human, counter-screen for S1P4 agonist project, cell-based; actives 4% (n = 740); shares compounds with S1P4 ag; S1P1 agonist cell-based assay, activation; activation, % at 4.98 µM; AID 1563, 2009; in the data active = activation above about 21%;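 note: 0% = vehicle wells and 100% = reference agonist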
# * = called active by the depositor; . = no result shown.
SMILES,RAM inhibit,S1P4 ag,ROMK mod,S1P4 antag,S1P3 antagonist,Cl transport mod,S1P4 agonist cf,S1P1 ag
CCc1ccc2c(c1)/C(=N/OC)C(=O)N2,0,60*,0.0079,-5,-8,-1.1,-2,16
Cc1cc(C2=NNC(=NC3CC3)SC2)c(C)n1-c1c(C)n(C)n(-c2ccccc2)c1=O,1,15*,1.4,-9,2,1.1,-2,-2
CN1C(=O)C(CCC(=O)O)NC1=S (stereo not given),.,-1,0.99,-6,6,0.77,.,.
O=C(COC(=O)c1cccs1)Nc1ccccc1[N+](=O)[O-],2,0,0.58,-13,-7,0.022,.,.
NS(=O)(=O)c1ccc(NC(=O)COC(=O)c2cn(-c3ccccc3)nc2-c2ccc(F)cc2)cc1,6,-1,0.75,-2,-4,1.8,.,.
C/C(=N\NC(=O)C(=O)N/N=C(\C)c1cccc(O)c1)c1cccc(O)c1,3,1,0.0088,-16,-1,1.4,.,.
Cc1cccc(NC(=O)NNC(=O)c2sccc2-n2cccc2)c1,-1,-1,0.89,-5,-10,0.0018,.,.
O=c1cc(-c2ccc([N+](=O)[O-])cc2)c2ccc(O)cc2o1,4,12*,-0.31,-7,-1,-0.15,1,8
Cc1cc(NC(=O)CCC(=O)N(CC(=O)NC2CCCC2)Cc2cccs2)no1,0,33*,0.15,-6,-18,0.73,-2,-3
CC(C)CCn1nnnc1CN1CCN(c2ccccc2)CC1,1,0,-0.63,-8,-12,-1.1,.,.
COc1ccccc1C(=O)NC(=S)Nc1ccc(N2CCOCC2)c(Cl)c1,2,36*,-0.027,-5,-16,-1,2,81*
NC(=O)c1ccsc1NC(=O)CSc1nnc2ccccn12,2,3,0.63,14,-3,0.54,.,.
Cc1ccc(OCCCC(=O)Nc2ccc(Br)cc2)cc1,2,-1,.,-11,.,.,.,.
Cc1nn(Cc2ccc(Cl)c(Cl)c2)c(C)c1NC(=O)c1cc(-c2ccc3c(c2)OCO3)on1,1,22*,-1.6,11,41,.,-2,-2
COc1ccc(C)cc1NC(=O)c1cnc2n(c1=O)CCS2,2,17*,-0.33,-18,2,0.8,-2,-1
O=[N+]([O-])c1ccc2[nH]c3c(c2c1)CCCC3,0,15*,0.34,6,8,0.012,-3,-9
CC(=O)N(C1CC(C)C(C#N)(C#N)C1(C#N)C#N)N(C)C (stereo not given),2,2,-0.015,-18,16,-0.4,.,.
O=C(c1ccccn1)N1N=C2/C(=C/c3ccccc3)CCCC2C1c1ccccc1 (stereo not given),2,1,.,5,-16,-2.4,.,.
Cc1nn(C(C)C(=O)NCC2CCCO2)c(C)c1[N+](=O)[O-] (stereo not given),1,5,.,2,8,0.76,.,.
CCN(CC)c1ccc2c(c1)oc(=O)c1c(Cl)cc(=O)oc12,4,2,.,-2,-7,.,.,.
CC[C@H](C)[C@H](NC(N)=O)C(=O)NCCc1ccc(Cl)cc1Cl,1,-2,1.1,0,-16,-0.11,.,.
CC(=O)N=c1c(C#N)cc2c(=O)n3ccccc3nc2n1CCCOC(C)C,.,16*,.,-22,-3,-0.4,4,1
COc1ccc(C(CC(=O)c2ccccc2)CC(=O)c2ccccc2)cc1,.,0,.,13,17,-0.44,.,.
Cn1nnc(C(O)CNCc2cccs2)n1 (stereo not given),2,-4,-0.072,15,-4,0.2,.,.
